Assay outcomes as filed in PubChem.
SARS PLP yeast: inhibitors of SARS-CoV papain-like protease in yeast | S. cerevisiae expressing SARS-CoV PLpro, growth rescue | Potency, µM (top dose mostly 32.9 µM), most hits filed as activators | hit rate 0.19% among 330,000 | AID 485353; calls by dose curve; also: nearly all actives have a fitted effect of over 55% in size
AmpC detergent: inhibitors of E. coli AmpC beta-lactamase with detergent | AmpC hydrolysis of nitrocefin, absorbance 480 nm, 0.01% Triton | Potency, µM (titrated, usually from 114 µM), most hits filed as inhibitors | AID 485294 | hit rate 0.041% among 370,000 | P00811; also: nearly all actives have a fitted effect of over 25% in size
Target sequence (P00811 whole entry, looked up): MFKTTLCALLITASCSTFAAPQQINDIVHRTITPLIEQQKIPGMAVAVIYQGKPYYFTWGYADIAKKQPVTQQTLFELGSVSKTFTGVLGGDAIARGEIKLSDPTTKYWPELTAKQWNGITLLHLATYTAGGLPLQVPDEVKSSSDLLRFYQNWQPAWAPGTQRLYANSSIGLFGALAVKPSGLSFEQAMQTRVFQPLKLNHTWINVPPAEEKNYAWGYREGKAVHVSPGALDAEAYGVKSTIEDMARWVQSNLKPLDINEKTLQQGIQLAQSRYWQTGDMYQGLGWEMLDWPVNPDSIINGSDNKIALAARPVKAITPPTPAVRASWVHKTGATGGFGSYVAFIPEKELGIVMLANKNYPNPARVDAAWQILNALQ
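20 mM phosphate pH 7.0 + 0.01% (detergent screen) or 0.0001% Triton X-100; 5.3 nM AmpC reagent; cpd preinc 15 min RT; nitrocefin (800 uM stock) to start; A480 q20 s × 4 min; Activity was normalised to no-enzyme and no-compound control wells.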
Shiga toxin inh: inhibitors of Shiga toxin in Vero cells; Vero cells, Shiga toxin protein synthesis inhibition reporter; inhibition, % at 38.7 µM; hit rate 9.2% among 290,000; AID 2315; in the data active = inhibition mostly above about 28%, no sharp cut-off; inactive = mostly below about 43%
CHX counter: affects cycloheximide protein synthesis inhibition readout, counter-screen | cell reporter, cycloheximide protein synthesis inhibition counterscreen | max response, % | hit rate 12% among 300,000 | AID 2314; in the data active = max response mostly above about 13%, no sharp cut-off; inactive = mostly below about 14%; also: read at 38.3 µM for the half of the compounds with a filed dose
AMA1-RON2 inh: AMA1-RON2 (P. falciparum) interaction inhibition; AlphaScreen AMA1-biotinylated RON2 peptide binding; Potency, µM (highest dose often 58.2 µM), actives largely listed as inhibitors; hit rate 0.2% among 360,000; also: nearly all actives have a fitted effect of over 45% in size
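AMA1 (3D7) with his tag at 25 nM final met compounds first, then biotinylated RON2 peptide at 25 nM; detection used donor plus acceptor beads, 10 µg/mL apiece, read by AlphaScreen after 30 min at room temperature.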
AmpC no deterg: AmpC beta-lactamase inhibition without detergent | AmpC nitrocefin hydrolysis, absorbance 480 nm, 0.0001% Triton | Potency, µM (highest dose often 57.1 µM), actives largely listed as inhibitors | hit rate 0.52% among 330,000; also: nearly all actives have a fitted effect of over 20% in size
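AmpC (5.3 nM in the dispensed reagent) in 20 mM phosphate pH 7.0 with 0.01% (detergent screen) or 0.0001% Triton X-100 was preincubated with compounds for 15 min at room temperature. Nitrocefin was then added from an 800 uM solution, and hydrolysis was followed at 480 nm.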
Large screens that a line does not name were inactive. The entries come from a sample that favours hits as a whole. Unless noted, calls follow the shape of the dose curve; as a rule, active = well fitted curve in the direction sought with a large enough effect; inconclusive = small, poorly fitted or top-dose-only effect, or another doubt; inactive = no such curve, though single readings can be large; an effect the other way counts as inactive or inconclusive.

O=C1C2C3C=CC(C3)C2C(=O)N1CCc1ccccc1 (configuration not stated)	none
CCc1ccc(NC(=O)C2CCCN(S(=O)(=O)c3cccs3)C2)cc1 (configuration not stated)	CHX counter 21
CC(=O)Nc1ccc2c(c1)nc(CCN1CCC(C)CC1)n2C	none
CCOc1ccc(C(c2nnnn2Cc2ccccc2)N2CCN(C(=O)c3ccco3)CC2)cc1 (configuration not stated)	none (no result: SARS PLP yeast, AmpC detergent, Shiga toxin inh, CHX counter, AmpC no deterg)
N/C(=N\OS(=O)(=O)c1ccc(Cl)cc1)c1cccnc1	none
O=C(Nc1cccc2ccccc12)OCc1cncs1	Shiga toxin inh 32.1, CHX counter 24.2
Cc1cccc(NC(=O)CC2NCCNC2=O)c1 (configuration not stated)	CHX counter 24.1
O=C(CN1C(=O)NC2(CCCC2)C1=O)Nc1nc(-c2ccc(F)cc2)cs1	none
CCCCCOc1ccc(N2C(=O)CC(N(O)c3ccccc3)C2=O)cc1 (configuration not stated)	AmpC detergent inconclusive, AmpC no deterg 20µM
COc1cc(/C=N/NC(=O)CCn2nc(C)cc2C)ccc1O	none
CC(=O)c1cccc(NC(=O)[C@H](Cc2ccccc2)N2Cc3ccccc3C2=O)c1	none (no result: SARS PLP yeast, Shiga toxin inh, CHX counter, AMA1-RON2 inh, AmpC no deterg)
O=C(Nc1ccc(Cl)cc1C(F)(F)F)c1ccc(Cl)cc1	CHX counter 15.6
CCNC(=O)Nc1cc(S(=O)(=O)Nc2ccc(OC)cc2)ccc1N1CCOCC1	none (no result: Shiga toxin inh, CHX counter)
CC(=O)c1cccc(NS(=O)(=O)c2ccc(N/C=C/C(=O)c3ccc(F)cc3)cc2)c1	Shiga toxin inh 110, CHX counter 46
O=C(N/N=C/c1cccc(O)c1)c1ccc(COc2cccc3cccnc23)cc1	Shiga toxin inh 34.5, CHX counter 21.0
CS(=O)(=O)c1ccc2nc(NC(=O)c3cccc(NS(=O)(=O)c4ccc(F)c(F)c4)c3)sc2c1	CHX counter 19
COCCn1c(=O)[nH]c2cc(C(=O)NCc3ccccc3)ccc2c1=O	none
COC(=O)c1cc2ccsc2n1Cc1cc(=O)n2ccccc2n1	Shiga toxin inh 73.7, CHX counter 27.9
CCOc1cc(S(=O)(=O)N2CCCCC2)ccc1Cl	AmpC detergent inconclusive
CCCOC(=O)c1ccc(NC(=O)CN(C)Cc2cccs2)cc1	none
O=C(CS(=O)(=O)Cc1ccccc1)Nc1nnc(C2CCCCC2)s1	none
Cc1cc(Br)c(Cl)cc1NC(=O)CN1C(=O)C2C3CC(c4ccccc4)C(C3)C2C1=O (configuration not stated)	none
Cc1nc2cc(-c3ccccc3)nn2c(C)c1CCC(=O)NCc1ccco1	Shiga toxin inh 68, CHX counter 39
O=C(Nc1cccc(C(=O)Nc2ccc(Br)cc2)c1)c1ccccc1	CHX counter 16, AmpC no deterg 32µM
C=CCCC(=O)N1CCCC(Cc2cccc(Cl)c2)(C(=O)OCC)C1 (configuration not stated)	AmpC detergent inconclusive
CCS(=O)(=O)c1ccc(C=NNc2nc3ccccc3o2)cc1	none (no result: SARS PLP yeast, AmpC detergent, Shiga toxin inh, CHX counter, AmpC no deterg)
Cn1cc(Br)c(C(=O)Nc2ncc(Br)s2)n1	CHX counter 35.9
Cc1ccc(-n2c(C)cc(C(=O)Cn3nc(C(=O)O)c4ccccc4c3=O)c2C)cc1	Shiga toxin inh 42, CHX counter 19
CN(C)CCCN(C(=O)c1cc2ccccc2oc1=O)c1nc2ccc(F)cc2s1	CHX counter 13
COc1cc(/C=C2\C=CC(=O)O2)cc(OC)c1	CHX counter 18
CCCc1sc(C(=O)Nc2nnc(C3CC3)s2)cc1CC	none (no result: Shiga toxin inh, CHX counter)
S=C(NCCc1ccc(Cl)cc1)Nc1ccc(Cl)cc1Cl	CHX counter 13.5
COc1ccc(Cc2nc3ccc(C(=O)N4CCCC4)cc3o2)cc1OC	Shiga toxin inh 36
O=c1oc2cc(Br)ccc2n1CSC1=NCCS1	Shiga toxin inh 100, CHX counter 34
CC(C)c1ccc(C(=O)NCc2ccc(Cl)cc2)cc1	Shiga toxin inh 141, CHX counter 74
COc1ccc(-c2nnc(-c3ccc(F)cc3)o2)cc1	Shiga toxin inh 90, CHX counter 48
COCCNC(=O)CCn1nc(-c2ccc(Cl)cc2)c2ccccc2c1=O	none
COC(=O)c1ccccc1OCCCOc1ccc(C=O)cc1OC	Shiga toxin inh 86.5, CHX counter 36.9
COc1ccccc1OCc1ccc(C(=O)OCC2CCCO2)o1 (configuration not stated)	CHX counter 41
